97 compounds from PubChem BioAssay AID938 (National Center for Advancing Translational Sciences (NCATS), 2007) can be followed below.

Several values for one entry are separate records, joined by “and”; a condition that tells them apart may be missing. Identical values can stand only once. Among all 73,000 compounds or so, about 1,800 (2.5%) were called active. Entries that show only a call come without a potency. Not shown: some 13% with an inconclusive outcome. This is one part of a sample in which actives are shown more often than they occur. A number with no mark means an inactive call. Calls follow the shape of the dose curve; as a rule, active = well fitted activation curve with a large enough effect; inconclusive = small, poorly fitted or top-dose-only effect; inactive = no such curve, though single readings can be large or run the other way.
Potency is read from the fitted curve at half-maximal effect.

The assay can be described thus: qHTS Assay for Agonists of the Thyroid Stimulating Hormone Receptor: Activators of Intracellular cAMP Concentrations in Parental HEK 293. Also: nearly all actives have a fitted effect of over 55% in size. The conditions noted are these: parental HEK293 CNG cAMP sensor, membrane potential fluorescence; series mostly up to 57.1 µM. The method in brief: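 Parental HEK 293 cells stably expressing a cAMP-gated CNG channel were loaded with membrane potential dye containing 100 uM RO 20-1724 for 60 min. Compound added for 30 min; depolarization read as fluorescence intensity at 590 nm.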
(Quantitative high-throughput screening tests each substance at several concentrations.)
Regarding `c1ccc(CSc2nnc(-c3ccco3)c(-c3ccco3)n2)cc1`, the Potency result was “inactive”.

Turning to `COc1ccc(N2C(=O)CCC(C(=O)N(C)C3CCCCC3)C2c2ccc(OC)c(OC)c2)cc1` (configuration not stated), the Potency entry was “inactive”.

Turning to `C(=C\c1ccccc1)/CSc1nnc(-c2cccnc2)n1Cc1ccco1`, the Potency is 15.8 µM (active).

Turning to `Cc1ccccc1C(=O)O`, the Potency entry was “inactive”.

Turning to `Clc1ccccc1-c1cc(NCCN2CCOCC2)ncn1`, the Potency result was “inactive”.

For the compound `COC(=O)C1=C(C)N(Cc2ccccc2)C2=C3C(=O)N(c4ccccc4)C(=O)C3[C@@](O)(C(=O)OC)C(=O)N2C1c1ccccc1` (some centres not stated), the activation was 9.18% [at 11.4 µM] and 2.67% [at 11.4 µM].

As for `O=C(NCCc1ccc2c(c1)OCCO2)c1cc2ccccc2o1`, the Potency is 25.1 µM (active).

As to `Fc1ccc(OCc2nn3c(Cn4nnc5ccccc54)nnc3s2)cc1`, the Potency entry is “inactive”.

As for `C[C@H]1CC[C@H](C(=O)O)N[C@@H]1c1ccc(C#Cc2ccccc2)cc1`, the activation is 0.689% [at 11.4 µM].

For `COC(=O)[C@@]1(Cc2ccc(F)cc2)[C@H]2c3cc(C(=O)N(C)C)n(CCc4c[nH]c5ccc(OC)cc45)c3C[C@H]2CN1C(=O)c1ccccc1`, the Potency result was “inactive”.

Take `Cc1ccc(-c2nc(CS(=O)CC(=O)N3CCN(c4ncccn4)CC3)c(C)o2)cc1` (configuration not stated): the Potency entry was “inactive”.

For the compound `COc1ccccc1Oc1ccc(S(=O)(=O)Nc2cccnc2)cc1`, the Potency result is “inactive”.

On to `COc1ccccc1CNCc1cccs1`, for which the Potency entry was “inactive”.

On to `CO[C@H]1COC(=O)[C@@H](OCc2ccccc2)/C=C\[C@H](C)[C@@H](OC)COC(=O)[C@H](OCc2ccccc2)/C=C\[C@@H]1C`, for which the activation was -2.98% [at 11.4 µM].

For the compound `CCCOC(=O)c1[nH]c2c(c1C)C(=O)CC(c1cc(OC)c(OC)c(OC)c1)C2` (configuration not stated), the Potency was 15.8 µM (active).

With `CCn1nc(NC(=O)c2ccco2)c2cc3ccc(C)cc3nc21`, the Potency result is “inactive”.

Turning to `CCOC(=O)C1CCN(C(c2cc3cc(C)cc(C)c3[nH]c2=O)c2nnnn2C2CCCCC2)CC1` (configuration not stated), the Potency result was “inactive”.

For `COC(=O)[C@@H]1CC[C@H](C)[C@@H](c2ccc(C)cc2)N1C(=O)c1ccc(/C=N\OC[C@@H](O)COCc2ccco2)cc1`, the activation is 44.4% [at 11.4 µM].

For `CCOc1ccccc1C(=O)NCc1ccco1`, the Potency result was “inactive”.

As to `CCCc1nc2ccccc2c(=O)n1NC(=O)c1c(O)c2ccccc2[nH]c1=O`, the Potency result was “inactive”.

`O=C(CSc1nnc(-c2ccco2)n1CC1CCCO1)c1ccccc1` (configuration not stated): the Potency result was “inactive”.

In the case of `CCOC(=O)N1CCN(C(=O)c2ccc(CN(c3ccc(C)c(C)c3)S(C)(=O)=O)cc2)CC1`, the Potency result is “inactive”.

Consider `CCC(C(=O)NC1CCCC1)N(C(=O)c1snc(C(N)=O)c1N)c1ccc2c(c1)OCCO2` (configuration not stated), for which the Potency was 25.1 µM (active).

For `Cc1ccccc1NC(=O)CNc1ccccc1N1CCCCC1`, the Potency entry is “inactive”.

Regarding `CCOc1ccc2c(c1)cc(CN(C(=O)CC)C1CCCCC1)c1nnnn12`, the Potency was 20 µM (active).

For `COc1ccc(C(=O)N2CCC3(CC2)CCN(c2ccccn2)CC3)cc1`, the Potency result is “inactive”.

Turning to `CCCCn1c(SCC(=O)NCC2CCCO2)nc2ccc(N3CCOCC3)cc2c1=O` (configuration not stated), the Potency entry is “inactive”.

On to `CC1CN(C2CCCCC2)c2nc3c(c(=O)n(C)c(=O)n3C)n2C1` (configuration not stated), for which the Potency result is “inactive”.

Take `COc1ccc(NS(=O)(=O)c2ccc(NC(=O)C(C)(C(F)(F)F)C(F)(F)F)cc2)nn1`: the Potency entry was “inactive”.

For `NCCCNCCCCN(CCCN)/[N+]([O-])=N/O`, the Potency entry is “inactive”.

On to `CCCn1c(C)nc2c(NCCCCN(CC)CC)nc(C)nc21`, for which the Potency result is “inactive”.

With `O=C(c1cc(C(F)(F)F)cc(C(F)(F)F)c1)N1CCC[C@@]2(CCN(c3ccccn3)C2)C1`, the Potency was 15.8 µM (active).

In the case of `O=C(CC1(O)C(=O)N(CN2CCOCC2)c2ccccc21)c1ccccc1` (configuration not stated), the Potency entry was “inactive”.

Regarding `CCCCCCCCCCCC(=O)O[C@H](CC(=O)O)C[N+](C)(C)C`, the Potency entry is “inactive”.

Regarding `CCOC(=O)c1sc(NC(=S)n2cc(C)cn2)c(C(=O)OCC)c1C`, the Potency entry was “inactive”.

Regarding `CCCC(=O)N1c2ccc(-c3csc(N)n3)cc2CC1C` (configuration not stated), the Potency result is “inactive”.

For `NS(=O)(=O)c1cc(C(=O)O)c(Cl)c([N+](=O)[O-])c1Cl`, the activation is -3.67% [at 11.4 µM].

For `CCn1c(CNc2ccc(OC)cc2)nnc1SCC(=O)c1ccc(OC)cc1`, the Potency result was “inactive”.

Regarding `CCOC(=O)N1CCN(C(=O)C2CCN(c3ncnc4c3sc3cccc(F)c34)CC2)CC1`, the Potency result was “inactive”.

In the case of `CN(Cc1ccco1)c1ncncc1-c1ccoc1`, the Potency entry was “inactive”.

For `Cc1cc(C)n(-c2nc(SCC(=O)N3CCCC3)c3c4c(sc3n2)CCCC4)n1`, the Potency entry was “inactive”.

`CC(=O)N1[C@H](C)C=C[C@]1(Cc1ccccc1)C(=O)NCc1ccccn1`: the Potency entry is “inactive”.

As for `C[C@@H]1/C=C\CC(=O)OC[C@H]2O[C@@H](C=C[C@@H]2O)[C@H](C)/C=C\CC(=O)OC[C@H]2O[C@H]1C=C[C@@H]2O`, the activation is -6.65% [at 11.4 µM].

Take `CN1CCC2(CC1)NC(=O)NC2=O`: the Potency result is “inactive”.

Consider `CCC[C@H]1C(=O)N2C(N(C)C)=Nc3ccc(C)cc3N2C1=O`, for which the Potency entry was “inactive”.

In the case of `CC(C)C(c1nnnn1Cc1ccccc1)N1CCC(C(N)=O)CC1` (configuration not stated), the Potency entry is “inactive”.

`Cc1cccc2cc(CN(Cc3cccs3)C(c3nnnn3C3CCCC3)C(C)C)c(=O)[nH]c12` (configuration not stated): the Potency result was “inactive”.

`COc1ccc(C(=O)N2CCC3(CCCN(C(c4ccccc4)c4ccccc4)C3)CC2)cc1`: the Potency result was “inactive”.

Take `COc1cccc(Cn2c(=O)c(-c3ccccc3)nc3cnc(OC)nc32)c1`: the Potency result is “inactive”.

Take `CCOC(=O)c1ccc(N2C(=O)CC(N3CCC(C(=O)OCC)CC3)C2=O)cc1` (configuration not stated): the Potency result is “inactive”.

With `Cc1cccc(CC(=O)Nc2c3c(nn2-c2cccc(Cl)c2)CS(=O)C3)c1` (configuration not stated), the Potency is 10 µM (active).

For the compound `O=C(c1cccc(F)c1)N1CCC2(CCCN(Cc3ccncc3)C2)CC1`, the Potency result is “inactive”.

On to `c1ccc2nc(C3=NCCN3)cnc2c1`, for which the Potency result was “inactive”.

On to `COc1ccc(CNc2ncncc2-c2ccccc2OC)c(OC)c1`, for which the Potency is 25.1 µM (active).

For the compound `CC1CCN(Cc2nc3c(c(=O)n(C)c(=O)n3C)n2CCc2ccccc2)CC1`, the Potency is 5.01 µM (active).

Consider `O=C1OCCC=C1[C@@H](O)CCc1ccccc1`, for which the activation is -4.2% [at 11.4 µM].

As for `Cn1cccc1C(=O)N1CCC[C@@]2(CCN(Cc3nccs3)C2)C1`, the Potency result is “inactive”.

Take `O=C(c1csnn1)N1CCC2(CC1)CN(c1ncccn1)C2`: the Potency entry was “inactive”.

Consider `CCCOc1ccc2c3c(c(=O)oc2c1OCCC)CCC3`, for which the Potency is 3.16 µM (active).

`CCc1ccc2oc(=O)cc(CN3CCCCC3C)c2c1` (configuration not stated): the Potency was 25.1 µM (active).

`CCOC(=O)c1[nH]c2c(c1C)C(=O)CC(c1ccc(N(C)C)cc1)C2` (configuration not stated): the Potency entry was “inactive”.

`COc1ccc(-c2nnc(SCC(=O)c3ccco3)n2-c2ccccc2)cc1`: the Potency entry was “inactive”.

For the compound `CCN1CCCC1CNc1ncnc2c1[nH]c1ccc(F)cc12` (configuration not stated), the Potency result is “inactive”.

As for `COc1ccc2c(c1)C(C)=CC(C)(C)N2C(=O)CNCc1ccc2c(c1)OCO2`, the Potency is 25.1 µM (active).

Take `COc1ccc(C(=O)CSc2nnc(COc3ccccc3)n2Cc2ccco2)cc1`: the Potency was 15.8 µM (active).

In the case of `O=C(CC(Cc1ccccc1)C(=O)O)NCCc1ccc2c(c1)OCO2` (configuration not stated), the Potency result is “inactive”.

Turning to `COc1nc(OC)nc(N(C)CCO)n1`, the Potency result was “inactive”.

For the compound `COc1c(C)cccc1C(=O)Nc1cc(Cl)ccc1N1CCOCC1`, the Potency was 25.1 µM (active).

Consider `CC(C)CO`, for which the Potency entry was “inactive”.

Regarding `O=S(=O)(c1cccs1)N1CCN(Cc2ccccc2)CC1`, the Potency result is “inactive”.

As to `COc1ccc(N2CCN(C3CC(=O)N(c4ccc5c(c4)OCCO5)C3=O)CC2)cc1` (configuration not stated), the Potency result is “inactive”.

On to `CCC(c1nnnn1Cc1ccco1)N(Cc1cc2cc(OC)ccc2[nH]c1=O)C1CCCCC1` (configuration not stated), for which the Potency is 10 µM (active).

Turning to `O=C(CSC1=Nc2ccccc2C2=NC(c3ccccc3)C(=O)N12)NCC1CCCO1` (configuration not stated), the Potency result was “inactive”.

As to `CCOC(=O)C1CCN(C(=O)Cn2cc(C#N)c3ccccc32)CC1`, the Potency entry was “inactive”.

Take `COc1ccc(C2=NOC(C(=O)NCc3ccco3)C2)cc1OC` (configuration not stated): the activation is 8.46% [at 2.29 µM].

`O=c1[nH][nH]c(=O)c2cc(N3CCCC3)ccc12`: the Potency entry was “inactive”.

Regarding `Cc1cc(OCC(=O)O)c(Cl)cc1Cl`, the activation is 18.1% [at 11.4 µM].

For `CSc1nnc(CNC(=O)c2ccccc2)n1-c1ccc(F)cc1`, the Potency entry was “inactive”.

Turning to `CCCn1c(-c2ccc(F)cc2)nc2c(NCC3CCCN3CC)nc(C)nc21` (configuration not stated), the Potency was 15.8 µM (active).

Turning to `COC(=O)C1(C)C=CCN1C(=O)c1ccccc1` (configuration not stated), the Potency entry was “inactive”.

Regarding `CC(=O)N1CCC2(CCCN(c3ncccn3)C2)CC1`, the Potency result was “inactive”.

On to `CC1(C)S[C@@H]2[C@@H](NC(=O)[C@@H](N)c3ccccc3)C(=O)N2[C@H]1C(=O)O`, for which the Potency result is “inactive”.

`Cc1ccc(C(C(=O)NC2CCCCC2)N(C(=O)c2csnn2)C2CC2)o1` (configuration not stated): the Potency entry was “inactive”.

Regarding `O=C(c1ccncc1)N1CCC2(CCCN(C(c3ccccc3)c3ccccc3)C2)CC1`, the Potency is 10 µM (active).

For `O=C(O)c1ccc(Cl)c(S(=O)(=O)Nc2ccccc2Cl)c1`, the Potency result was “inactive”.

Consider `CCn1cc(C(=O)NCc2ccc3c(c2)OCO3)c2cc(OC)c(OC)cc2c1=O`, for which the Potency result is “inactive”.

Take `CCc1cccc(C)c1NC(=O)CSc1nnc(-c2ccco2)n1N`: the Potency result is “inactive”.

`COc1ccc(/C=C/NC(=O)c2ccc(OC)cc2)cc1`: the activation was -3.02% [at 11.4 µM].

Regarding `Cc1ccc(S(=O)(=O)N2CC(=O)Nc3ccccc32)cc1C`, the activation was -6.15% [at 11.4 µM].

Take `O=C(Nc1c(-c2ccccc2)nc2c(Br)cc(Br)cn12)c1ccco1`: the Potency was 20 µM (active).

As for `CC1=CC(C)(C)N(C(=O)CSc2nnc(-c3ccccc3)o2)c2ccc(C)cc21`, the Potency is 2 µM (active).

Regarding `O=C(O)CC(C(=O)O)C(CC(=O)O)C(=O)O` (configuration not stated), the Potency entry is “inactive”.

In the case of `O=NO`, the Potency result was “inactive”.

Turning to `COC(=O)Cn1cc(C(=O)c2cccs2)c2ccccc21`, the Potency result was “inactive”.

Turning to `COC(=O)[C@@]1(Cc2ccc(F)cc2)[C@@H]2[C@@H](CC(=O)[C@H]2CC(=O)C(=O)N2CCCC2)CN1C(=O)c1ccccc1`, the Potency result is “inactive”.

As to `O=P(O)(CN1CCCCC1)CN1CCCCC1`, the Potency entry is “inactive”.

Regarding `CCS(=O)(=O)N1CCN(C(=O)c2cccs2)CC1`, the Potency entry is “inactive”.
